# Rin1-Abl PPI inh: blocks binding of human Rin1 to Abl; actives 0.4% (n = 360,000); P00519+Q13671; inhibition, % at 7.35 µM; AID 588664; TR-FRET Rin1/Abl binding, biochemical; in the data active means inhibition above about 5%, passing the limit was not always enough
# Calb FLC: affects C. albicans growth with fluconazole; C. albicans CaCi-2 (fluconazole-resistant clinical isolate) + fluconazole, Alamar Blue growth, 48 h; growth inhibition, % (concentration not given with the values); actives 0.57% (n = 300,000); AID 1979;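 active means growth inhibition above about 58% in most replicates, limit read from the data, passing the limit was not always enough; inconclusive means exactly half the replicates above a set limit; inactive means most replicates below a set limit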;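 further: all wells also contain fluconazole at 8 µg/ml as a sub-toxic cotreatment; 0% = median of DMSO wells and 100% = median of geldanamycin control wells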
# IDE inh: cellular human IDE inhibition; P14735; HEK cells, FAbetaB cleavage, fluorescence polarization; inhibition, % at 5.59 µM; actives 0.41% (n = 320,000);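 active means percent inhibition above the average of all tested compounds plus 3 SD, set per screening campaign, cut at about 16% in these data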;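 further: IDE supplied by intact live HEK cells; FP after avidin binding of uncleaved biotin substrate so inhibition keeps polarization high; 0% = DMSO wells and 100% = 60 µM reference IDE inhibitor Ii1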
# IDE act: IDE (human) activation, cell-based; AID 493087; actives 0.073% (n = 340,000); activation, % at 5.96 µM; HEK cells, FAbeta-B cleavage, fluorescence polarization; 0% vehicle, 100% cell-free pure enzyme wells;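 active means activation above the mean of all tested compounds plus 3 SD, set per screening campaign, cut at about 17% in these data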
# Rpn11 inh: inhibitors of human proteasome Rpn11; O00487; human 26S proteasome, Ub4-pepOG fluorescence polarization; 20S core pre-blocked with epoxomicin; inhibition, % at 20 µM; actives 0.59% (n = 360,000); AID 588493;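 active means inhibition at 20 µM, scaled to each plate's controls, above about 33%, limit read from the data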
# Target sequence (O00487 whole entry, looked up): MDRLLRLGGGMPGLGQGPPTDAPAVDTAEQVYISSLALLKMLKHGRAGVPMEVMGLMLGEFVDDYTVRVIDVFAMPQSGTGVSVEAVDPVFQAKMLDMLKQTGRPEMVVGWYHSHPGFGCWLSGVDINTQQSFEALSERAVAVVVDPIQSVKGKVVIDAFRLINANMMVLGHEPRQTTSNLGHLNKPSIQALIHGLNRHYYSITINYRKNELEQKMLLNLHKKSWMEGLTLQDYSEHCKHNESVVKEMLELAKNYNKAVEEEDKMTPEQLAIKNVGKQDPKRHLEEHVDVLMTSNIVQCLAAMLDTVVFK
# TPT1 inh: blocks Candida albicans tRNA 2'-phosphotransferase. recombinant caTPT1, FP RNA substrate dephosphorylation. inhibition, % at 5 µM. actives 0.81% (n = 300,000). AID 1962;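 active means inhibition above the mean of all tested compounds plus 3 SD, set per screening campaign, cut at about 24% in these data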;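 further: plate controls were DMSO alone for no effect and ferristatin control at 100 nM for full effect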
# * hit, by the source's call; ? = inconclusive; . = not tested or not shown. This is a sample that favours compounds with a hit; in the whole collection about 2.3% have one here.
SMILES,Rin1-Abl PPI inh,Calb FLC,IDE inh,IDE act,Rpn11 inh,TPT1 inh
CC(C)S(=O)(=O)N1CCN(c2ccnc3cc(Cl)ccc23)CC1,-7,0,23*,.,-8,0
CCC(C)n1cnc2c(c1=O)c1nc3ccccc3nc1n2Cc1ccc2c(c1)OCO2 (configuration not stated),.,100*,.,.,.,.
O=C(CCCN1C(=O)/C(=C\c2cccs2)SC1=S)Nc1ccc(C(=O)O)cc1,-1,-1,2,5,3,-4
COc1ccc(NC(=O)c2cc(-c3ccncc3)nc3ccc(Br)cc23)cc1OC,8.8*,-7,0,2,18,2
CCN1CCc2nc(NC(=O)CC(c3ccccc3)c3ccccc3)sc2C1,-2,-4,0,5,30,16
Cc1cc(C(=O)COC(=O)Cc2ccc(Br)cc2)c(C)n1C,-3,.,4,-5,-6,.
O=C(Cc1ccccc1)NCC(=O)N1CCN(c2ccccc2F)CC1,-1,8,-4,-7,2,0
COCCCNC(=O)/C(C#N)=C/c1c(N2CCN(C)CC2)nc2ccccn2c1=O,-1,-10,5,3,8,-5
O=C(O)C1Nc2c(O)cccc2C2C=CCC12 (configuration not stated),20*,.,5,3,.,15
COc1ccc(CCC(=O)N2CC(C)OC(C)C2)cc1 (configuration not stated),-1,89*,7,2,-5,0
Fc1ccc(-n2cc(-c3ccccc3)c3c(=S)nc[nH]c32)cc1,0,61,9,-6,-7,1
Cc1cn([C@H]2C[C@H](O)[C@@H](CCC(=O)NCc3ccc(N(C)C)cc3)O2)c(=O)[nH]c1=O,-1,.,.,.,2,.
COc1cc(/C=C/C(=O)Nc2cccnc2)cc(OC)c1OC,-1,76*,-1,-2,-5,2
COc1ccc(C)cc1NC(=S)NNC(=O)c1c(Br)cnn1C,-2,72*,1,3,2,-2
CCCCOc1cccc(C2C(C(=O)c3ccc(C)o3)=C(O)C(=O)N2Cc2ccco2)c1 (configuration not stated),-2,79*,.,5,14,.
N#C/C(=C\c1coc2ccccc2c1=O)C(N)=S,-5,24,6,-1,44*,0
N#C/C(=C(/O)c1ccco1)c1nc2ccccc2[nH]1,-3,79*,3,5,2,1
COc1ccc(-c2sc(Nc3cccc4ccccc34)n[n+]2C)c(C)c1C,5,.,.,0,1,.
COc1ccc(NC(=O)c2cc(C3CCCCN3C(=O)OCCF)on2)c(C)c1 (configuration not stated),-4,.,.,.,2,.
CC(C)(C)OC(=O)N1Cc2ccccc2C[C@H]1C(=O)NC1CCCC1,3,-8,.,2,-8,.
Cc1ccc(NC(=O)NNC(=O)c2cc3ccccc3cc2O)cc1C,-2,81*,-4,7,-9,5
CC1(C)Cc2c(sc3ncn(N)c(=N)c23)CO1,1,-17,4,5,1,-2
Cc1ccc(S(=O)(=O)N2CCN(C(=O)Cc3ccc(S(=O)(=O)N4CCOCC4)s3)CC2)cc1,4,17,-2,2,2,2
CCOC(=O)C1=C(c2ccccc2)NC(=O)NC1c1cc(Cl)c(O)c(OC)c1 (configuration not stated),-3,0,-2,-5,4,4
S=C(Nc1ccc(Cl)cc1)Nc1ccc2c(c1)OCCO2,0,81*,.,5,-1,.
SMILES,Rin1-Abl PPI inh,Calb FLC,IDE inh,IDE act,Rpn11 inh,TPT1 inh
CC(C)CNc1ncnc2c1ncn2[C@H]1CN(Cc2ccc(F)cc2)C[C@@H](CO)O1,2,.,.,.,-8,.
COc1ccc(/C=C(/NC(=O)c2ccco2)C(=O)NCc2ccco2)cc1OC,1,1,1,-3,-2,-4
COc1ncnc2c1ncn2CCCNCC(C)c1ccccc1 (configuration not stated),-3,.,.,.,6,.
N#Cc1c(-c2ccc(Cl)cc2)c2c([nH]c1=O)-c1ccccc1OC2,-3,1,16*,-1,4,-4
N#CC1=C(N)SC(N)=C(C#N)C1c1ccoc1,.,5,15,.,.,32*
COc1cc(NC(=O)c2ccccc2-c2ccccc2)cc(OC)c1OC,.,-6,5,.,.,-1
CCc1ccc(OCC(=O)NNC(=S)NC(=O)C2CC2)c(Br)c1,2,107*,.,8,10,.
O=C1/C(=C/c2cccnc2)CCc2c1[nH]c1ccccc21,-4,76*,2,2,2,-7
CSc1ccc(CNC(=O)CCn2ccc3cc(S(=O)(=O)N4CCCC4)ccc32)cc1,-1,-1,-1,-3,2,0
CC(=NO)c1ccc2c(c1)Cc1cc([N+](=O)[O-])ccc1-2,4,.,.,6,-1,.
Cc1c(CN2CCC(CO)(CCOc3ccccc3)CC2)[nH]c2c(Cl)cccc12,-2,2,-4,28*,1,-5
O=c1[nH]cnc2c1C(c1ccc(Cl)cc1)c1c(nc[nH]c1=O)O2,7.7*,-6,.,4,0,.
O=[N+]([O-])c1nn(-c2ccc(Cl)cc2)n(O)c1=NCc1cccnc1,1,88*,-1,1,1,-4
O=S(=O)(c1ccc(NCCOc2ccccc2)nc1)N1CCCC1,1,.,1,1,4,.
Cc1ccc(-c2csc3nc4c5ccccc5c(NCCCN(C)C)nn4c(=O)c23)cc1,-1,78*,-7,2,11,5
N#C/C(=C\c1ccc(O)c(O)c1)C(=O)NCCc1ccccc1,-1,.,16,-13,17,4
Cc1cc(S(=O)(=O)Nc2nc(CN3CCOCC3)nc3sc4c(c23)CCC4)ccc1F,-4,.,-3,-8,14,.
CCCc1cc(=O)[nH]c(SCC(=O)N2CCCC2=O)n1,-1,2,-4,2,0,1
CCOC(=O)c1c(NC(=O)Nc2ccc(F)cc2)sc2c1CCN(C)C2,0,-2,2,-2,14,1
Cc1ccc(C2C(C#N)=C(N)SC(N)=C2C#N)cc1,-8,.,.,-9,.,.
CCOC(=O)/C(=N\Nc1cccc(C(F)(F)F)c1)N1CCOCC1,2,114*,2,-2,-2,0
CC1(C(=O)Nc2ccc3c(c2)OCCO3)CCC(=O)N1CCc1c[nH]c2ccccc12 (configuration not stated),2,.,.,.,2,.
CCCSc1nc2sc3c(c2c(=O)[nH]1)CCN(Cc1ccccc1)C3,-3,14,14,-20,65*,82*
Cc1noc(C)c1COc1ccc(C(=O)N2CCCC(C(N)=O)C2)cc1 (configuration not stated),0,21,5,2,-5,-2
Cc1ccc(S(=O)(=O)/N=C/c2cc(Br)ccc2O)cc1,-2,6,4,23*,-5,-2
C=CCOC1COC2C(OCC=C)COC12 (configuration not stated),6,.,.,3,2,.
